Compound activity from PubChem.
ugtP null kill = growth inhibition of ugtP-null S. aureus, primary screen, RN4220 ugtP deletion, OD600; 16 h; growth inhibition, % (no concentration beside the values); hit rate 0.54% among 330,000; AID 1259309, 2017; in the data active = growth inhibition above about 68%;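 also: plate controls were untreated wells for no effect and antibiotic for full effect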
Sa RN4220 lethal = growth inhibition of S. aureus RN4220, primary screen, OD600. hit rate 0.33% among 330,000. 16 h. inhibition, % (no concentration beside the values); in the data active = inhibition above about 85%;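 also: plate controls were untreated cells for no effect and reference antibiotic for full effect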
Mtb hypoxia rep = PubChem AID 1159583. M. tuberculosis hypoxia-regulated fluorescent reporter, fluorescence. fluorescence inhibition, % (concentration not given with the values). hit rate 0.1% among 300,000; in the data active = fluorescence inhibition mostly above about 23%, no sharp cut-off; inactive = mostly below about 17%
Mtb bLac sens = beta-lactam sensitization of Mtb H37Rv, H37Rv; M. tuberculosis H37Rv growth with meropenem, percent inhibition; inhibition, % at 25 µM; hit rate 0.27% among 330,000; call rule not given here;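 also: growth measured after seven days incubation then overnight dye step; 0% = bacteria only wells and 100% = bacteria with antibiotic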
Starred values were filed as active, the others as inactive; ? = inconclusive; . = no result shown; + = active, no number; ! = repeats disagree. Sampled rows, rich in hits. Any-hit rate of the full collection: about 0.61%.

SMILES | ugtP null kill | Sa RN4220 lethal | Mtb hypoxia rep | Mtb bLac sens
O=C(c1ccc(NC(=S)Nc2ccc(Cl)c(Cl)c2)cc1)N1CCCC1 | 100* | 101* | 4 | 75
COc1ccc(-c2c(-c3cc(OC)cc(OC)c3)sc3ccc(OC)cc23)cc1 | 92* | -9 | 9 | 5
CCOc1ccc(N(CC(=O)NN=C(C)c2cccc(NC(C)=O)c2)S(=O)(=O)c2ccccc2)cc1 | 8 | -3 | -10 | .
CCCCOc1ccc(CSCCN=C(N)N)cc1 | 100* | 21 | 4 | .
CSc1nc2c(c(-c3ccccc3)c1C#N)CCC2 | 83* | -4 | 9 | 7
Cc1ccc(S(=O)(=O)Nc2ccccc2C(=O)Nc2nc(-c3ccc(F)cc3)cs2)cc1 | 89* | 89* | -4 | -7
O=C(O)c1cccc(NS(=O)(=O)c2ccc3c(c2)C(=O)c2ccccc2C3=O)c1 | 2 | 8 | -16 | -3
COc1ccc(C(=O)Nc2ccc(C)cc2C(=O)c2ccccc2)cc1 | 19 | -1 | 14 | 64
O=c1[nH]c2ccc(Br)cc2c(-c2ccccc2)c1N1CCOCC1 | -15 | -2 | -5 | -3
O=C(NN=Cc1ccc(Br)s1)c1ccccc1[N+](=O)[O-] | -7 | 4 | 3 | .
Cc1ccc(-c2[nH]nc(N)c2N=Nc2cccc(Cl)c2C)cc1 | 99* | 84 | -6 | .
CN(N=Cc1cccs1)c1cc(=O)n(C)c(=O)[nH]1 | 3 | -1 | . | .
C(=NN(c1ccccc1)c1ccccc1)c1ccc2c(c1)OCO2 | 95* | -2 | 4 | .
CN1CCN(c2ccc(NC(=S)NC(=O)/C=C/c3ccco3)cc2)CC1 | 89* | 0 | 10 | 1
CC(C)C1OC2c3cccc4cccc(c34)C2N1c1ccccc1 (configuration not stated) | 90* | -3 | 1 | -9
CCCCCCc1nnc(NC(=O)OCC)s1 | 2 | 3 | 45* | -5
C#CCOCCOCCOCCNc1nc(N2CCN(C(=O)C(C(C)CC)n3cc(C(N)COC(=O)C(F)(F)F)nn3)CC2)nc(N2CCN(C(=O)C(C(C)CC)n3cc(C(N)CC(C)C)nn3)CC2)n1 (configuration not stated) | -11 | 2 | 19 | .
O=c1[nH]sc2cc(F)ccc12 | 87* | 98* | 4 | .
Cc1ccc(OCCCC(=O)Nc2ccc(S(=O)(=O)N3CCOCC3)cc2)cc1 | 5 | 2 | 30* | 0
CCC1Oc2ccccc2N(CC(=O)NC2CCCCC2)C1=O (configuration not stated) | 101* | 10 | 1 | -2
CCCCCn1c(=O)c(C(=O)Nc2ccccn2)c(O)c2ccccc21 | 100* | 100* | 12 | -6
CCCC(=O)NC(c1cccs1)c1cc([N+](=O)[O-])c2cccnc2c1O (configuration not stated) | 91* | 80 | 15 | -3
COc1ccc(-c2cc(C(F)(F)F)nc(N3CCCCCC3)n2)cc1 | 95* | -4 | 14 | 4
CC(=O)OCCNc1cc(N2CCN(C)CC2)c2noc3c2c1C(=O)c1ccccc1-3 | 1 | -3 | 54* | .
Cc1cc(N2C(=O)C(O)=C(C(=O)c3ccco3)C2c2cccnc2)no1 (configuration not stated) | 6 | 5 | -1 | -9
SMILES | ugtP null kill | Sa RN4220 lethal | Mtb hypoxia rep | Mtb bLac sens
N/C(=N\N=Cc1ccco1)SC1CC(=O)N(c2ccccc2)C1=O (configuration not stated) | 3 | 7 | 11 | .
Cc1oc(-c2cccs2)nc1CSCC(=O)N1CCC2(CC1)OCCO2 | 7 | 4 | + | -11
COc1ccc([N+](=O)[O-])c(S(=O)(=O)c2ccc(Cl)cc2)n1 | 100* | 100* | 3 | 21
CCOc1ncccc1C(=O)Nc1cc2c(cc1Br)OCCO2 | 15 | 5 | 36* | 3
C[N+]([O-])=CC1C(=O)CCCC1=O | -7 | 2 | 7 | .
CCCCCCCCCC[n+]1cccc2c3ccccc3ccc21 | 100* | 100* | 13 | .
COc1ccc(-c2nnc(NC(=O)c3ccc(S(=O)(=O)N4COCC4(C)C)cc3)o2)cc1 | 49 | 54 | 1 | 93
CCCCCCCCCCS(=O)(=O)NN=Cc1ccccc1OC | 97* | 4 | 7 | .
COCCNC(=O)C(C#N)=Cc1ccc(CNC(=O)C(=O)Nc2ccc(C)c(C)c2)o1 | 1 | 7 | 3 | .
Cc1ccc2nc(NN=Cc3ccc([N+](=O)[O-])o3)nc(-c3ccccc3)c2c1 | 100* | 99* | . | .
O=C(Nc1ccccc1)c1ccccc1NS(=O)(=O)c1ccc(Cl)s1 | 92* | 87* | 7 | 4
CC1(C)COCN1S(=O)(=O)c1ccc(C(=O)Nc2nnc(-c3ccc(Cl)s3)o2)cc1 | 98* | 100* | 5 | 96
O=[N+]([O-])c1cccc(-c2csc(NN=Cc3cccc(O)c3)n2)c1 | 94* | 85 | 0 | .
Cc1cccc(Cc2cnc(N3C(=N)SC(C)C3=O)s2)c1 (configuration not stated) | 38 | 90* | 8 | 91
CCOC(=O)c1oc2ccc(Br)cc2c1NC(=O)CN1CCN(C)CC1 | 91* | 1 | . | -9
O=[N+]([O-])c1ccc(O)c(C=Nc2ccc3nc(-c4ccccc4)[nH]c3c2)c1 | 66 | 88* | 14 | 10
N#CC(=Cc1ccc(O)c([N+](=O)[O-])c1)c1nc2ccccc2s1 | 97* | 96* | . | .
c1ccc(-c2nnc(-c3ccccn3)nc2NC2CCCCC2)cc1 | 89 | 97* | . | 82
CCCCN1CC(=O)N2C(c3ccc(Cl)cc3)C3C(=O)N(CC)C(=O)C3[C@]2(C)C1=O (some centres not stated) | 7 | 3 | 18 | .
Fc1ccc2[nH]c3c(N4CCc5ccccc5C4)ncnc3c2c1 | -23 | -2 | . | -6
COc1ccc(C(=O)Nc2sc3c(c2C#N)CCN(C(C)=O)C3)cc1 | 2 | 3 | 8 | 0
O=C1CN(C(=O)COC(=O)c2c(F)cccc2Cl)c2ccccc2N1 | 2 | 6 | 30* | 2
Cc1ccc(S(=O)(=O)N2C(c3ccc(Cl)c(Cl)c3)CC=C(C(=O)O)C2c2cccc(Cl)c2)cc1 (configuration not stated) | 100* | 88* | 10 | .
CN(CCO)c1cc(Sc2nc3ccccc3s2)c2nonc2c1[N+](=O)[O-] | 88* | 57 | 19 | ?
CCCc1ccc(Oc2cn[nH]c2-c2ccc(O)c(C)c2O)cc1 | 100* | 99* | 13 | -3
SMILES | ugtP null kill | Sa RN4220 lethal | Mtb hypoxia rep | Mtb bLac sens
Cc1ccc(S(=O)(=O)Nc2nc3ccc(N)cc3s2)cc1 | 84* | 9 | -10 | 0
COc1ccc(C2C3C(=O)N(C(C)(C)C)C(=O)C3[C@]3(C)C(=O)N(c4cccc(Br)c4)C(=O)N23)cc1 (some centres not stated) | 2 | 10 | -6 | .
Oc1c(Cl)cc(Cl)cc1CNn1cnnc1 | 2 | 3 | 5 | -2
C(=Nc1ccccc1)c1ccc[nH]1 | -2 | 3 | 3 | .
CCOc1ccc(Cc2c(Cl)nc(SC)nc2OC)cc1 | 83 | -3 | 15 | 8
Cc1c(CC(=O)N[C@@H](C)C(=O)O)c(=O)oc2c(C)c3occ(-c4ccccc4)c3cc12 | 100* | 94* | -3 | 3
Cc1cc(C(=O)NC(c2ccccc2)[C@@]2(C)CC2C(C)C(=O)Nc2ccc3ccccc3c2)no1 (some centres not stated) | -1 | -6 | 5 | .
CSc1nc2ccc(Cl)cc2[nH]1 | 4 | 9 | -2 | 1
CN(C)C1=NCC(Cc2ccccc2)N1CCC1CCCC1 (configuration not stated) | 3 | 4 | 20 | .
Cc1cc(N2CCCCC2)n2ncc(-c3ccc(Cl)cc3)c2n1 | 85* | -1 | -10 | 91
